# Results reported in the supplement of paper PMC11001985.
# Values without a mark were called inactive.
# Compound: C#CCNC(=O)CCSSCCC(=O)NCCc1ccc(C=O)c(C=O)c1
# Assay: lysine labeling ratio R10:1 (500 µM / 50 µM probe), SILAC-ABPP in living cells; higher = lower intrinsic lysine reactivity toward the probe, active = 2 or less
# Conditions: HeLa; probe concentrations 500 vs 50 µM
# Method in brief: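 Forward and reverse SILAC label swaps were used with living light and heavy HeLa cells in PBS at room temperature, which were given an alkyne-tagged, disulfide-linked lysine probe at 50 µM or 500 µM. R is the per-lysine filtered median high-probe/low-probe MS1 peptide ratio, with the median then taken across both swap directions. Values are limited to 20.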
# Chain of UniProt P21333 (P21333 whole entry): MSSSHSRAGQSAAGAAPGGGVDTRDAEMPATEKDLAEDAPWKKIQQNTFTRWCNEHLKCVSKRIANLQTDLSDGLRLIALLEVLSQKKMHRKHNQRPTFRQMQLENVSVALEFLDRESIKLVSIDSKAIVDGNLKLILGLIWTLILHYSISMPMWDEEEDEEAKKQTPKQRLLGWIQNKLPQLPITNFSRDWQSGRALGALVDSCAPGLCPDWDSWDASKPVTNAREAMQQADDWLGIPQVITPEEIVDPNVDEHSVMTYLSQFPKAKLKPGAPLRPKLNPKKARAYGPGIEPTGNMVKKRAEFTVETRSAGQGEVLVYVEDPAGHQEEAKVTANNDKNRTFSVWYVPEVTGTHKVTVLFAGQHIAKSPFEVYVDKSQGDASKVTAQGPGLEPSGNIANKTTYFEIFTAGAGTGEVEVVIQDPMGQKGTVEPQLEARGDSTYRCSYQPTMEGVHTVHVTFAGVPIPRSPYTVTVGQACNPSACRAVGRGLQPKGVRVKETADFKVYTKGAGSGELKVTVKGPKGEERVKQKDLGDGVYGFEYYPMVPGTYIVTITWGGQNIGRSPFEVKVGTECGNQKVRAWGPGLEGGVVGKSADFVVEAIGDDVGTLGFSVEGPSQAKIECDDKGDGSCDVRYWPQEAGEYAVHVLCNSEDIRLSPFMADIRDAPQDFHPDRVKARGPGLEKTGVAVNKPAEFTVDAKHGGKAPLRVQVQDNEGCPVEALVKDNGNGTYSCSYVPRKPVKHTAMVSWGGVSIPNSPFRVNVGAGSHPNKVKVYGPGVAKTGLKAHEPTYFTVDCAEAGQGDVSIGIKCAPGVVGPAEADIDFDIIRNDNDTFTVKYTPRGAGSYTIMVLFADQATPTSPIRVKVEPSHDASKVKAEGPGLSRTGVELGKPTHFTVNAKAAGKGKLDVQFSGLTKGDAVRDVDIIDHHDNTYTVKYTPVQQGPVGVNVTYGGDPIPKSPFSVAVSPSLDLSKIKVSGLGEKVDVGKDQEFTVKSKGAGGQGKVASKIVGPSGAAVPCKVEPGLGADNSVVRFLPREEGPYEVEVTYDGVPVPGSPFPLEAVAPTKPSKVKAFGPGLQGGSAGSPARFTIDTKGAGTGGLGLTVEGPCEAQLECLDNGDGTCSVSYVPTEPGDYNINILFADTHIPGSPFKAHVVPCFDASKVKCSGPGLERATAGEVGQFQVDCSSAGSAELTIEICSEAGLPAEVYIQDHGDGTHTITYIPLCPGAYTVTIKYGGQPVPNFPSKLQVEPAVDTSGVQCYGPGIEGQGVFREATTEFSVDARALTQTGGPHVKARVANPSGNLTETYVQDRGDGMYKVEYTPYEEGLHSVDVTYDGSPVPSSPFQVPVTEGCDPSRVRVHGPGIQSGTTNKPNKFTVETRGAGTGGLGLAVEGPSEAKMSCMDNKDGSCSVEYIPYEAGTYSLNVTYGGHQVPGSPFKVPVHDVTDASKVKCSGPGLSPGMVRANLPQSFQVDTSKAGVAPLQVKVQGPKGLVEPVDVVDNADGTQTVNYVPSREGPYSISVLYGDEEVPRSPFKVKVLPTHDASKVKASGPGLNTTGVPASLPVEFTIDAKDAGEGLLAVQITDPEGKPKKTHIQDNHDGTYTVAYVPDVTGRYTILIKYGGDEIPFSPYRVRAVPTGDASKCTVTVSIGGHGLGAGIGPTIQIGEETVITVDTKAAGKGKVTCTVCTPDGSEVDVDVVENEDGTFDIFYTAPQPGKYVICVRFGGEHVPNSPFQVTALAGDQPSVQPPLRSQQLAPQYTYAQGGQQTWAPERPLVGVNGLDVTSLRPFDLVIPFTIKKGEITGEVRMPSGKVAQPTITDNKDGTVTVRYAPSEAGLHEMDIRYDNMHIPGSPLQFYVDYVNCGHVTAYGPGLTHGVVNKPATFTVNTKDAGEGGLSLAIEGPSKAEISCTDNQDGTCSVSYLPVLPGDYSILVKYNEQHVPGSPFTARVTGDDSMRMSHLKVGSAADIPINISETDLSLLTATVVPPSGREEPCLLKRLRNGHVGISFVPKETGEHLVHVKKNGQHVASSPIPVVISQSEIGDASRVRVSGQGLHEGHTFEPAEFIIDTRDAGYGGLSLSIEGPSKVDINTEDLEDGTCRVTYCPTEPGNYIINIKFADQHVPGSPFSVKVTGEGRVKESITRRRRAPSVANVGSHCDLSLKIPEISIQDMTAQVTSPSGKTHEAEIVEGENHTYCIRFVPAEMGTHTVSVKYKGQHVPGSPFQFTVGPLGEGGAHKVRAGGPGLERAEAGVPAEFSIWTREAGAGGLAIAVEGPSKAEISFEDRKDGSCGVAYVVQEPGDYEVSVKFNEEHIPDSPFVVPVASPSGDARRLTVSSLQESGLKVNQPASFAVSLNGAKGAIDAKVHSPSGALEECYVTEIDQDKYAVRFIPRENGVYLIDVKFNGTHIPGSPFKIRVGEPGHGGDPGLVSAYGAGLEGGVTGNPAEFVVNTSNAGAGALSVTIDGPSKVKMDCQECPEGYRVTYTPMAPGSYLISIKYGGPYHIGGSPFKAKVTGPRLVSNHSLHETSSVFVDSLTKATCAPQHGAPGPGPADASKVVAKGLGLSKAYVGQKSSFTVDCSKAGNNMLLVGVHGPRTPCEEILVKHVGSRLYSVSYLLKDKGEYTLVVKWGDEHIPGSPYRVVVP
# Chain of UniProt P02768 (P02768 whole entry): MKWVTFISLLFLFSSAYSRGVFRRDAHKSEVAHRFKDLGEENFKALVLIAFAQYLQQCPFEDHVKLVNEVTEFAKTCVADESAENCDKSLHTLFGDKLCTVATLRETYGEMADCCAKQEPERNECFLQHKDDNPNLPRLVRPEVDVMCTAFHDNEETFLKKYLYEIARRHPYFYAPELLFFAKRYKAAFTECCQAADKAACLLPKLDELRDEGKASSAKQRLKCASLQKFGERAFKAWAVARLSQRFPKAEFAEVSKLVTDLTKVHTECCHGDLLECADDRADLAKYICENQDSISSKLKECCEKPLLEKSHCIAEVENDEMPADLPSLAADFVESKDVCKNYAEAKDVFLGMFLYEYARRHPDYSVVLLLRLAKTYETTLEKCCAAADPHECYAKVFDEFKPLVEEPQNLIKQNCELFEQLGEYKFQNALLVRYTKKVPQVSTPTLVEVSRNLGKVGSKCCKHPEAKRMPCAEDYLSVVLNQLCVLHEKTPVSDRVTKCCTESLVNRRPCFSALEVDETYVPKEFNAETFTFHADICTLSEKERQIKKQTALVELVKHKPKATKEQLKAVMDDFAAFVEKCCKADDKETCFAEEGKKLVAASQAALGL
# Chain of UniProt Q9Y2W1 (Q9Y2W1 whole entry): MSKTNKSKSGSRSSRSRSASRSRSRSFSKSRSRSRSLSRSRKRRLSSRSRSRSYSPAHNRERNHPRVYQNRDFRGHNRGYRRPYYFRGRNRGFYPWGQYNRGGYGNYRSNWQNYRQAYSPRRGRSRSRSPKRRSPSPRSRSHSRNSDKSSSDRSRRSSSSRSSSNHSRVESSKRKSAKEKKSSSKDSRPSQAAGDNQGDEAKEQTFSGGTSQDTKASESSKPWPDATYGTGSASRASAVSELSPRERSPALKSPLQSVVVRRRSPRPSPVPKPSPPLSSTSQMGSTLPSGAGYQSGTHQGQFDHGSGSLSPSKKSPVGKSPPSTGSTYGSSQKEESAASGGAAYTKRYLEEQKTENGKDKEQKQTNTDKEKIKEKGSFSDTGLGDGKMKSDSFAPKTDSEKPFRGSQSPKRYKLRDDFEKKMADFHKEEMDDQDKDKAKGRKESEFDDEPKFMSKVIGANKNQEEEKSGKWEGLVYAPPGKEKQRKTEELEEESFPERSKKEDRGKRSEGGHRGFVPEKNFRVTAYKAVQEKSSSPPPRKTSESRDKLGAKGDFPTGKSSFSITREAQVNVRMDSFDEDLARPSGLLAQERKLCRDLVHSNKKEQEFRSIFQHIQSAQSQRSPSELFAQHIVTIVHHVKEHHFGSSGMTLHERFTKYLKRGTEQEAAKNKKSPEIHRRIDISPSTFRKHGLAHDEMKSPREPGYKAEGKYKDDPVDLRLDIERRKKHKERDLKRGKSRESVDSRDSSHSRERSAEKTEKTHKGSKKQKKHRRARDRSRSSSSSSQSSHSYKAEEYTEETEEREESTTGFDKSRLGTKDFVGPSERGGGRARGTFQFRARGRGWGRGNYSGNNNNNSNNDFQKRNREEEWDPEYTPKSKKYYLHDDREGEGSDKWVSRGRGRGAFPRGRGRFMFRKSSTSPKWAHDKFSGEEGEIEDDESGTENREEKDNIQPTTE
# Chain of UniProt P19022 (P19022 whole entry): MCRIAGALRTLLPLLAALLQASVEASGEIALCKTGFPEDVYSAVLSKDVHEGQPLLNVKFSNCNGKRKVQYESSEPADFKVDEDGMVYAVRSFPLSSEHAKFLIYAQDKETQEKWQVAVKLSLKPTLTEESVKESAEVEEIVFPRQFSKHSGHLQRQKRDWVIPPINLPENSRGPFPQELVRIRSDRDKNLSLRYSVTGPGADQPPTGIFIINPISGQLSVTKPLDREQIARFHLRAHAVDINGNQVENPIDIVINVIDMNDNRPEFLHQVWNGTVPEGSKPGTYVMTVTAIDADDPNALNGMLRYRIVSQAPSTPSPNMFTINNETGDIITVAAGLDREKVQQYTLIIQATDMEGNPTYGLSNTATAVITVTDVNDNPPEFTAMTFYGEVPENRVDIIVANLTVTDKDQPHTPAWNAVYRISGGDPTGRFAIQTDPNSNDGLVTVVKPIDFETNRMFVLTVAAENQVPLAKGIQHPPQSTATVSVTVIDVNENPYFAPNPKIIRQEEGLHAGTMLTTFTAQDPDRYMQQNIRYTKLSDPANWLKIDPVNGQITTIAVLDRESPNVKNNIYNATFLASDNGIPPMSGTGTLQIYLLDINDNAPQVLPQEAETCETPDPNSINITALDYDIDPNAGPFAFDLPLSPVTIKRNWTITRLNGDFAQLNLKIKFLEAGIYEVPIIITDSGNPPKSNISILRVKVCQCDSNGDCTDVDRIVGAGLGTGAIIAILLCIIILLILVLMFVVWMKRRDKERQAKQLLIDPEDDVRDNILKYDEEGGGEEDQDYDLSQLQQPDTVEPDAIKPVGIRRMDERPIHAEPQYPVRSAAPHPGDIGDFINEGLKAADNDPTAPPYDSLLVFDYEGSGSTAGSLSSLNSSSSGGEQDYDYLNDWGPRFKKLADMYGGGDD
row,Target,lysine labeling ratio R10:1
1,SMC2 (lysine site: K963) (UniProt O95347),2.26
2,UniProt Q15149 (lysine site: K4270),0.968 (active)
3,CDH2 (lysine site: K699) (UniProt P19022),10.6
4,SRI (lysine site: K146) (UniProt P30626),4.33
5,UniProt P62829 (lysine site: K74),3.78
6,TFRC (lysine site: K358) (UniProt P02786),1.48 (active)
7,INSR (lysine site: K476) (UniProt P06213),1.75 (active)
8,PLXNB2 (lysine site: K941) (UniProt O15031),2.31
9,SFN (lysine site: K77) (UniProt P31947),3.35
10,FN1 (lysine site: K248) (UniProt P02751),2.7
11,FLNA (lysine site: K2000) (UniProt P21333),1.14 (active)
12,SLC4A2 (lysine site: K893) (UniProt P04920),3.14
13,UniProt P02768 (lysine site: K229),5.69
14,FLNA (lysine site: K704) (UniProt P21333),1.61 (active)
15,SLC39A6 (lysine site: K143) (UniProt Q13433),4.18
16,SPTBN2 (lysine site: K1874) (UniProt O15020),5.9
17,IGSF8 (lysine site: K143) (UniProt Q969P0),2.9
18,IGSF3 (lysine site: K642) (UniProt O75054),1.12 (active)
19,IGF2R (lysine site: K1776) (UniProt P11717),2.48
20,CKAP4 (lysine site: K388) (UniProt Q07065),2.6

row,Target,lysine labeling ratio R10:1
1,VCL (lysine site: K453) (UniProt P18206),3.28
2,UniProt Q15149 (lysine site: K4140),3.87
3,CD99L2 (lysine site: K86) (UniProt Q8TCZ2),3.94
4,HNRNPC (lysine site: K176) (UniProt P07910),3.1
5,PTGFRN (lysine site: K632) (UniProt Q9P2B2),11.6
6,ATAD3B (lysine site: K281) (UniProt Q5T9A4),12.6
7,UniProt Q16513 (lysine site: K690),2.89
8,THRAP3 (lysine site: K346) (UniProt Q9Y2W1),2.43
9,EZR (lysine site: K400) (UniProt P15311),6.03
10,UniProt P02768 (lysine site: K438),10
11,PPIA (lysine site: K49) (UniProt P62937),3.03
12,UniProt P61106 (lysine site: K193),3.57
13,CAPZB (lysine site: K237) (UniProt P47756),1.4 (active)
14,TAGLN2 (lysine site: K40) (UniProt P37802),2.67
15,MCAM (lysine site: K398) (UniProt P43121),5.61
16,STMN1 (lysine site: K119) (UniProt P16949),1.62 (active)
17,CELSR2 (lysine site: K2300) (UniProt Q9HCU4),1.18 (active)
18,CCT3 (lysine site: K222) (UniProt P49368),2.19
19,FRAS1 (lysine site: K2523) (UniProt Q86XX4),2.03
20,UniProt P62701 (lysine site: K106),2.28
